Binding signal data for one sequence are collected here from publication PMC7862700, “An all-to-all approach to the identification of sequence-specific readers for epigenetic DNA modifications on cytosine”.

Holding throughout (test): DAPPL (digital affinity profiling via proximity ligation, sequencing); 10 mM Tris-HCl pH 7.5, 50 mM NaCl, 1 mM DTT, 4% glycerol, room temperature, 30 min; GST-TFs on glutathione beads, 16-mer random dsDNA library, 0.1% formaldehyde crosslink after washing; high values mean tight binding
One experiment addresses T1, FEV (Homo sapiens, UniProt Q99581 1-238).
T1 sequence: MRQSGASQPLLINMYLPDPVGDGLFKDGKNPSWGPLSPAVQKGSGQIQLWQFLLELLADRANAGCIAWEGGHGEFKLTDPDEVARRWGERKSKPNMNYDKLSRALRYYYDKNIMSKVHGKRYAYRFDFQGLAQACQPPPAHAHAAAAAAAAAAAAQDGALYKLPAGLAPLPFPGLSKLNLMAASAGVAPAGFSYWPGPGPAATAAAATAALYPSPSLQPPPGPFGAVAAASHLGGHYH
To be noted: protein: recombinant; tags: N-terminal GST; dsDNA, one strand shown. An outline of the steps: (§1)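 In yeast, human transcription factors were expressed with a GST fusion, then pulled down on glutathione beads and given DNA barcodes. Pooled with a tag-only sample, they were exposed to 200 nmole of a 16-mer random double-stranded DNA library (Tris/NaCl/DTT/glycerol buffer, room temperature, 30 min), washed, crosslinked with 0.1% formaldehyde, proximity-ligated using BsaI/T4 ligase for 1 h at 37 °C, PCR-amplified and read on an Illumina NextSeq500. Each hexamer's frequency of reads for a factor, divided by the matching frequency for the tag-only sample, gives the binding signal.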

Another experiment deals with ETV5 (Homo sapiens, UniProt P41161 1-510). The following applies: protein: recombinant; tags: N-terminal GST; dsDNA, one strand shown. An outline of the steps:
as §1

Another experiment has as its target HSF1 (Homo sapiens, UniProt Q00613 1-529). The following applies: protein: recombinant; tags: N-terminal GST; chain copies: 3; dsDNA, one strand shown. Put shortly: as §1
In a further experiment the target is T2, SPIC (Homo sapiens, UniProt Q8N5J4 1-248).
T2 sequence: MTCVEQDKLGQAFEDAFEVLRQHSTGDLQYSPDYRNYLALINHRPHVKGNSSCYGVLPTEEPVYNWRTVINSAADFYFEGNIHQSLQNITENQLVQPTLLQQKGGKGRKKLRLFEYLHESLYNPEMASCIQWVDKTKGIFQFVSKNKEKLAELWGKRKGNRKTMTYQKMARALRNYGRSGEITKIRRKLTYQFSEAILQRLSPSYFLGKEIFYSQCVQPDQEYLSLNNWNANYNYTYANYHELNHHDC
To be noted: protein: recombinant; tags: N-terminal GST; dsDNA, one strand shown. An outline of the steps:
as §1

Another experiment concerns the target ELF4 (Homo sapiens, UniProt Q99607 1-663). The following applies: protein: recombinant; tags: N-terminal GST; dsDNA, one strand shown. An outline of the steps:
as §1

The target of a further experiment is T3, ELK4 (Homo sapiens, UniProt P28324-2 1-405).
T3 sequence: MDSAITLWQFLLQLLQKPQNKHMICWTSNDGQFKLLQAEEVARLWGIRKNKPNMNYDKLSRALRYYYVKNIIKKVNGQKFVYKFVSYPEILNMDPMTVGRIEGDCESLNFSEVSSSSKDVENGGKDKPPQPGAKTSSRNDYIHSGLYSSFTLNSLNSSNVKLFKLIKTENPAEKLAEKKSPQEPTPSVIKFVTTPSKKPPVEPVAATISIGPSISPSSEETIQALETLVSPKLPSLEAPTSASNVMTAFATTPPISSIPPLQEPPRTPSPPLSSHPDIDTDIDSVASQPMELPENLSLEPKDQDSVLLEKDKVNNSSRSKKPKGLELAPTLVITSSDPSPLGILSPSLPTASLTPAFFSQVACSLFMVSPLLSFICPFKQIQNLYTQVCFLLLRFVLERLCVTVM
To be noted: protein: recombinant; tags: N-terminal GST; dsDNA, one strand shown. An outline of the steps:
as §1

In the next experiment the target is T4, ETV2 (Homo sapiens, UniProt O00321 1-342).
T4 sequence: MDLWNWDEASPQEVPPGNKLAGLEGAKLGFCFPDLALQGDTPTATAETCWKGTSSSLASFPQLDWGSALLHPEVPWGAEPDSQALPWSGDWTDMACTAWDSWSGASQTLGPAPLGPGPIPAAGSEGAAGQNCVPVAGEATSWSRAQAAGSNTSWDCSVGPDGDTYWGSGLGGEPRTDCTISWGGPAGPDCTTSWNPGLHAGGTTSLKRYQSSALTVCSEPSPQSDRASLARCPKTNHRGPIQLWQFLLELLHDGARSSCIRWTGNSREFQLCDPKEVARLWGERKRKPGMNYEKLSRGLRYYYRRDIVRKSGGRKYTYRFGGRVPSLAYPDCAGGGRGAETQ
To be noted: protein: recombinant; tags: N-terminal GST; dsDNA, one strand shown. An outline of the steps:
as §1

The next experiment has as its target T5, ELF3 (Homo sapiens, UniProt P78545 1-371).
T5 sequence: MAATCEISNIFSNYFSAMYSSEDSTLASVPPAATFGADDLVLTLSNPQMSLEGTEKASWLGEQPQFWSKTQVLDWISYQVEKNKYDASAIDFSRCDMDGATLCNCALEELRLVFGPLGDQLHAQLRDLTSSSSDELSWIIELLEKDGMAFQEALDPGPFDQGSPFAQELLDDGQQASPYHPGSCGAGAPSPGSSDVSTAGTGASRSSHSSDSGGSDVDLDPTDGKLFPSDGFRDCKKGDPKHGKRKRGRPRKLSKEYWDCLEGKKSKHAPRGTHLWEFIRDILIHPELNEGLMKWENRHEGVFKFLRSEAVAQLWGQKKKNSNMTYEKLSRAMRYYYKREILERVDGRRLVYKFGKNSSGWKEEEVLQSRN
The following applies: protein: recombinant; tags: N-terminal GST; dsDNA, one strand shown. Put shortly:
as §1

For another experiment, the target named is CRX (Homo sapiens, UniProt O43186 1-299). The following applies: protein: recombinant; tags: N-terminal GST; dsDNA, one strand shown. An outline of the steps: as §1
A further experiment addresses ETV1 (Homo sapiens, UniProt P50549 1-477). To be noted: protein: recombinant; tags: N-terminal GST; dsDNA, one strand shown. An outline of the steps:
as §1

The next experiment addresses T6, ERF (Homo sapiens, UniProt P50548 1-548).
T6 sequence: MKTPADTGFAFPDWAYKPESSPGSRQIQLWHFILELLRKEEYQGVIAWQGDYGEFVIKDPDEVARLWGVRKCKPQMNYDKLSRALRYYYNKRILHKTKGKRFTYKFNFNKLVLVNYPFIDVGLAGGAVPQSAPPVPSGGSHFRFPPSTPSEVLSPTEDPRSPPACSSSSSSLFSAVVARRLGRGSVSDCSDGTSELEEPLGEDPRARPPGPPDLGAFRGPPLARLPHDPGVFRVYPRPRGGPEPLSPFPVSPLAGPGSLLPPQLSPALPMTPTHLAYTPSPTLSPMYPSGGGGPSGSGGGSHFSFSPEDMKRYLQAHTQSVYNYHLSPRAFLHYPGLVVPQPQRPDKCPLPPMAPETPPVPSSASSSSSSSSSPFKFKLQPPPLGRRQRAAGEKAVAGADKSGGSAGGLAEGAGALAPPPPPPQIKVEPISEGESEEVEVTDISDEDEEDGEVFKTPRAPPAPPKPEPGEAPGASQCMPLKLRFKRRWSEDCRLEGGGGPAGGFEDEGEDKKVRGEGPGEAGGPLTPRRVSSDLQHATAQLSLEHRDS
To be noted: protein: recombinant; tags: N-terminal GST; dsDNA, one strand shown. Put shortly:
as §1

A further experiment has as its target T7, ETV3L (Homo sapiens, UniProt Q6ZN32 1-361).
T7 sequence: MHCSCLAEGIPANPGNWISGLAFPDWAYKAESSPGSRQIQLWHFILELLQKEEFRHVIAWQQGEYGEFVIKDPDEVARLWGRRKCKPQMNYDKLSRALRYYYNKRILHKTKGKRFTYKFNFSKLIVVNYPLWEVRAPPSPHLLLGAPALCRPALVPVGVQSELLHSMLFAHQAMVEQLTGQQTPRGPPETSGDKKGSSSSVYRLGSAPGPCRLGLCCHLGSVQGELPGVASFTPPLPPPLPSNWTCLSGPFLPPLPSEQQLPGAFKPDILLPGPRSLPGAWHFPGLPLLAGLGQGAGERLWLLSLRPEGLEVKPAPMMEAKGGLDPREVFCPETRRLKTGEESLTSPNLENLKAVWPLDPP
The following applies: protein: recombinant; tags: N-terminal GST; dsDNA, one strand shown. An outline of the steps:
as §1

The target in a further experiment is T8, ETS2 (Homo sapiens, UniProt P15036 1-469).
T8 sequence: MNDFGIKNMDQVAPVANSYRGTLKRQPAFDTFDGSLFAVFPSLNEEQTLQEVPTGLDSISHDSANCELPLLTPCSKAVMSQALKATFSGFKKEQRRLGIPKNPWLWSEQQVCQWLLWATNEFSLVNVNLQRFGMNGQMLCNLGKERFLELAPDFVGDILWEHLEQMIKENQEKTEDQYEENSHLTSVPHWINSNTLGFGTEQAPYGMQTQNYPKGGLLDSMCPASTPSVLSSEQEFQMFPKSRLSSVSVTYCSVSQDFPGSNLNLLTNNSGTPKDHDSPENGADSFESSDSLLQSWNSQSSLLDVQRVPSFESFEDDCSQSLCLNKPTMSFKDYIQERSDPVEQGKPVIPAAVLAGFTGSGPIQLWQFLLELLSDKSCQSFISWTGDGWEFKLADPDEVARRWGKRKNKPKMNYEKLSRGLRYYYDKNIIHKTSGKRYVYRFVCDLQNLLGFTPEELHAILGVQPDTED
To be noted: protein: recombinant; tags: N-terminal GST; dsDNA, one strand shown. Put shortly: as §1

Another experiment addresses T9, SPDEF (Homo sapiens, UniProt O95238 1-335).
T9 sequence: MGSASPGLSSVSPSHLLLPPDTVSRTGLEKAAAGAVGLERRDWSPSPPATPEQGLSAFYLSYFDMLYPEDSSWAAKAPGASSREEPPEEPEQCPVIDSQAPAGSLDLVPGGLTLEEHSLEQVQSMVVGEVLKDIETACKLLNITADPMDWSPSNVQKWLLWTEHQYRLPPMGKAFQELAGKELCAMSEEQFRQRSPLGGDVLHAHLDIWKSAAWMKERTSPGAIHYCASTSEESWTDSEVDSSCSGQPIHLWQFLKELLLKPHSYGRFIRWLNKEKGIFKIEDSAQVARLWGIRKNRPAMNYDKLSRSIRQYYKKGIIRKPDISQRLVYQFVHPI
To be noted: protein: recombinant; tags: N-terminal GST; dsDNA, one strand shown. Put shortly: as §1

In a further experiment the target is T10, ETV7 (Homo sapiens, UniProt Q9Y603 1-341).
T10 sequence: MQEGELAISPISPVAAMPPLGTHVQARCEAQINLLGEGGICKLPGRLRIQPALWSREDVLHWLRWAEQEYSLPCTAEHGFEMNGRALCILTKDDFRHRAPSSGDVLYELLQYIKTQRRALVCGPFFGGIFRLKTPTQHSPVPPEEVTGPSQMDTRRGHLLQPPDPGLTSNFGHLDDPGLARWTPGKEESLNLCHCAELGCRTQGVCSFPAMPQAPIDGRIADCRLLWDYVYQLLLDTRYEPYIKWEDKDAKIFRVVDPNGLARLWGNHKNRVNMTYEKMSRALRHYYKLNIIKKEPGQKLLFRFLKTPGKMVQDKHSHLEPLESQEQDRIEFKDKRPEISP
The following applies: protein: recombinant; tags: N-terminal GST; dsDNA, one strand shown. Put shortly: as §1

In a further experiment the target is T11, ELF5 (Homo sapiens, UniProt Q9UKW6-2 1-255).
T11 sequence: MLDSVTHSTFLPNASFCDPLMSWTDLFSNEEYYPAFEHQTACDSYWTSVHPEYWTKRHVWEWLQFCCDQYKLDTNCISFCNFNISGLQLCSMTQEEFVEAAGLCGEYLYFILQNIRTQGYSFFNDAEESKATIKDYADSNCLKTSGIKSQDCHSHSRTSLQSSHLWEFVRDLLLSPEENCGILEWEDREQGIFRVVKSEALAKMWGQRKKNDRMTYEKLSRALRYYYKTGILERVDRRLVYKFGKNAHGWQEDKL
The following applies: protein: recombinant; tags: N-terminal GST; dsDNA, one strand shown. Put shortly:
as §1

A further experiment addresses T12, ETV3 (Homo sapiens, UniProt P41162-2 1-143).
T12 sequence: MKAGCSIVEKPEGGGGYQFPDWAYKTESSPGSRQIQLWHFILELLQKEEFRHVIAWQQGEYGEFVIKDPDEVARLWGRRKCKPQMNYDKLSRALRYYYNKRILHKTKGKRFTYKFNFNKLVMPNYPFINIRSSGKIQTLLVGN
To be noted: protein: recombinant; tags: N-terminal GST; dsDNA, one strand shown. An outline of the steps:
as §1

A further experiment addresses ETV6 (Homo sapiens, UniProt P41212 1-452). The following applies: protein: recombinant; tags: N-terminal GST; dsDNA, one strand shown. An outline of the steps: as §1

Sequence of ETV5 (P41161 whole entry): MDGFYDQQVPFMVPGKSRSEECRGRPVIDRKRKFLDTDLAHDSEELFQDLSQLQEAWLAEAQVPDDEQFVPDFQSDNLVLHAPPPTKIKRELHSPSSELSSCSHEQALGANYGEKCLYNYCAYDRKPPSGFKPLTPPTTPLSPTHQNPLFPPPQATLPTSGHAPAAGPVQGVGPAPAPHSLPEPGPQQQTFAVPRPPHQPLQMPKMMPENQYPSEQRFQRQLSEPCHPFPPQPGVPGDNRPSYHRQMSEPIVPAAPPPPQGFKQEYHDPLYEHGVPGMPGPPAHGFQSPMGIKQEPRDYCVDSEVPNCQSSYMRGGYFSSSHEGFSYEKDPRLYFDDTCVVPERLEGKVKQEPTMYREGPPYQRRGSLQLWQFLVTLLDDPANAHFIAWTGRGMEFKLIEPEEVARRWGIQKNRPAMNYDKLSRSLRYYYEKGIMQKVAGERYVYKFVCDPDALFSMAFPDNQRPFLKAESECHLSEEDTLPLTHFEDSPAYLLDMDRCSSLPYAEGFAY
Sequence of HSF1 (Q00613 whole entry): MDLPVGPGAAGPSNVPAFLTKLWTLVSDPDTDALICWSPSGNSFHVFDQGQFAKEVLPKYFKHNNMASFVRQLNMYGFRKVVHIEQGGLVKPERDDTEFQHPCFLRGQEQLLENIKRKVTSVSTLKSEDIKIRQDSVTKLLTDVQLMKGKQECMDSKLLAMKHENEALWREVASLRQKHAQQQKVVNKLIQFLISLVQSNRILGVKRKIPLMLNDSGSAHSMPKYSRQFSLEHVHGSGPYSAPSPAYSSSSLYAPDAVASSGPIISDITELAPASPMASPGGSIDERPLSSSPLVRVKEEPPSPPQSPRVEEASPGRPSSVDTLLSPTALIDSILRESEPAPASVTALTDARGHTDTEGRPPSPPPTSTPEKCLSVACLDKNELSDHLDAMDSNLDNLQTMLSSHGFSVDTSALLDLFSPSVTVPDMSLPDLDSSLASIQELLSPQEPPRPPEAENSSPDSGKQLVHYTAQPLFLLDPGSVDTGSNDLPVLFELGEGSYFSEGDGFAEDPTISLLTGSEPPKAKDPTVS
Sequence of ETV1 (P50549 whole entry): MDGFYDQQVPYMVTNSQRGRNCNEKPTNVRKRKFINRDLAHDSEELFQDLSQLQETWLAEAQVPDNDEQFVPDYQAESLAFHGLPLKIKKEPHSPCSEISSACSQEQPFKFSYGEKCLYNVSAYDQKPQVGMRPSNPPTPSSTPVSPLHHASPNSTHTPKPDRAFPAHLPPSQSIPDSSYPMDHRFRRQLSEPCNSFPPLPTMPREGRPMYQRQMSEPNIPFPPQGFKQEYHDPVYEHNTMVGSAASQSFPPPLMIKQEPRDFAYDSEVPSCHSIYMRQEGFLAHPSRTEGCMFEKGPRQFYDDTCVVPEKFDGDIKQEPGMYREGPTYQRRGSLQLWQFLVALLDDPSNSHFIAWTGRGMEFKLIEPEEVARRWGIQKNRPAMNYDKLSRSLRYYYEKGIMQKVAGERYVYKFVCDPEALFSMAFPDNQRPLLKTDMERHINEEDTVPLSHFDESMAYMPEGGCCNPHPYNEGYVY
Sequence of ELF4 (Q99607 whole entry): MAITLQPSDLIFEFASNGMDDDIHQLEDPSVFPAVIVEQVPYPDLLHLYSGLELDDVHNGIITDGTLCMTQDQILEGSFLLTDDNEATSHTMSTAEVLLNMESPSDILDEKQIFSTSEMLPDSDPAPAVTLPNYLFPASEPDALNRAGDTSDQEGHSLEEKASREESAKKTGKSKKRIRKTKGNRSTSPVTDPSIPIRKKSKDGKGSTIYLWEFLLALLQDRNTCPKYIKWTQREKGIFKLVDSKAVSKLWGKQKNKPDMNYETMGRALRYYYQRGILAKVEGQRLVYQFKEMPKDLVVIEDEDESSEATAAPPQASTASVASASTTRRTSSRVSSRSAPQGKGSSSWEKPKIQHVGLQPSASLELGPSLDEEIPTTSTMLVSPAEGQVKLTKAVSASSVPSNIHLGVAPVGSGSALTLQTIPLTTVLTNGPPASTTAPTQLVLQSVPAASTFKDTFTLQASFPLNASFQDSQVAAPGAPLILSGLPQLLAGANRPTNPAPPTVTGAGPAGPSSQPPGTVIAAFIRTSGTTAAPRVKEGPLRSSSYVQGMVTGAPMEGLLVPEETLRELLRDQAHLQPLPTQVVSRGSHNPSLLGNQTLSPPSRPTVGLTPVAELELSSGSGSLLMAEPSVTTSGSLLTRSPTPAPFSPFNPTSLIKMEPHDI
Sequence of CRX (O43186 whole entry): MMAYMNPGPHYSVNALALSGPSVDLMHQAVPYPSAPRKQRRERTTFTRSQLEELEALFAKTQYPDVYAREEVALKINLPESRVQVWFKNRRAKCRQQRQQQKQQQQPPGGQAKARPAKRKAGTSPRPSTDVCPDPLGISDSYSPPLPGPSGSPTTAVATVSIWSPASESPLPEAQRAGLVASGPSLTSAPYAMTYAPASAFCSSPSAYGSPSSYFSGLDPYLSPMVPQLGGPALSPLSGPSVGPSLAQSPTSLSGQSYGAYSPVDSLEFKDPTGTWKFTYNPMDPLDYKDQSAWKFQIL
Sequence of ETV6 (P41212 whole entry): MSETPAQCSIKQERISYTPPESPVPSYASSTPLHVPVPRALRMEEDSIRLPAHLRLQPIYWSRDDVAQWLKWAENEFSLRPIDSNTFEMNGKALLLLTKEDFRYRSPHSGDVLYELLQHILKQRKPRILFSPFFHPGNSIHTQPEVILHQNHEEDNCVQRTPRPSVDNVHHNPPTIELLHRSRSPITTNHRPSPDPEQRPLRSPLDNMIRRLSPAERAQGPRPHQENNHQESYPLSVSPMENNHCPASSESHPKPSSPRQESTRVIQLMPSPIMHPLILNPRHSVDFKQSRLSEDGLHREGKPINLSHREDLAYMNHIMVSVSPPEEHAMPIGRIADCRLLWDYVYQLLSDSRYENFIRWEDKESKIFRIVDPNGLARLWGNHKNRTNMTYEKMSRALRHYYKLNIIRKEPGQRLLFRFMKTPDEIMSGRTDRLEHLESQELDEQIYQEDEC

In the case of TGCTTT, the binding signal in the experiment with FEV is 1.05 fold enrichment (6-mer frequency, TF over GST control); in the experiment with ETV5 it was 1.05 fold enrichment (6-mer frequency, TF over GST control); with HSF1, 1.05 fold enrichment (6-mer frequency, TF over GST control); in the experiment with SPIC, 1.16 fold enrichment (6-mer frequency, TF over GST control); with ELF4 it was 1.14 fold enrichment (6-mer frequency, TF over GST control); with ELK4 it was 1.23 fold enrichment (6-mer frequency, TF over GST control). The binding signal in the experiment with ETV2 is 1.12 fold enrichment (6-mer frequency, TF over GST control); with ELF3, 1.05 fold enrichment (6-mer frequency, TF over GST control); with CRX, 1.09 fold enrichment (6-mer frequency, TF over GST control); with ETV1 it was 1.06 fold enrichment (6-mer frequency, TF over GST control); with ERF it was 1.29 fold enrichment (6-mer frequency, TF over GST control); with ETV3L, 1.11 fold enrichment (6-mer frequency, TF over GST control). For the same sequence, the binding signal with ETS2 is 1.07 fold enrichment (6-mer frequency, TF over GST control); with SPDEF, 1.02 fold enrichment (6-mer frequency, TF over GST control); with ETV7 it was 1.19 fold enrichment (6-mer frequency, TF over GST control); with ELF5, 1.15 fold enrichment (6-mer frequency, TF over GST control); with ETV3, 1.14 fold enrichment (6-mer frequency, TF over GST control); in the experiment with ETV6, 1.1 fold enrichment (6-mer frequency, TF over GST control).
